Drawing on PubChem BioAssay (EPA / NIEHS), this text covers outcome and AC50 for 9 compounds.

Assay [1] is described as follows: Tanguay_ZF_120hpf_JAW_legacy: (Legacy) Oregon State University Tanguay Lab 120 Hour Post-fertilization zebrafish Assay for Jaw Malformation (AID 2283638). Put shortly: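 Binary jaw-malformation call at 120 hpf by brightfield microscopy. Embryos (Tropical 5D strain, chorion removed at 4 hpf) were dosed statically at 6 hpf, one per well, at 28C with 0.64% DMSO. Embryos that died were not scored.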

The nature of assay [2]: Tanguay_ZF_120hpf_OTIC_legacy: (Legacy) Oregon State University Tanguay Lab 120 Hour Post-fertilization zebrafish Assay for Otic Vesicle Malformation (AID 2283639). The essentials: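 Binary scoring of otic vesicle defects at 120 hpf in zebrafish (Tropical 5D) held under static exposure at 28C, sealed and shaded, with final DMSO 0.64%. Embryos dying by 24 or 120 hpf excluded; fitted positively against DMSO.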

A short description of assay [3]: Tanguay_ZF_120hpf_PE_legacy: (Legacy) Oregon State University Tanguay Lab 120 Hour Post-fertilization zebrafish Assay for Pericardial Edema (AID 2283640). The essentials:
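Scoring was binary, by brightfield microscopy at 120 hpf, and skipped where mortality occurred. Wild-type embryos were kept under sealed, foil-covered static exposure at 28C in 0.64% (vol/vol) DMSO.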

Assay [4] can be described thus: Tanguay_ZF_120hpf_PFIN_legacy: (Legacy) Oregon State University Tanguay Lab 120 Hour Post-fertilization zebrafish Assay for Pectoral Fin Malformation (AID 2283648).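 Note: each larva judged yes or no for fin defect by brightfield with dead larvae skipped.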 The essentials:
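Binary pectoral fin malformation call at 120 hpf by brightfield microscopy; 5D wild-type zebrafish, chorion removed at 4 hpf, one embryo per well from 6 hpf, static exposure at 28C; DMSO (0.64% final) as baseline.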

Assay [5] can be described thus: Tanguay_ZF_120hpf_PIG_legacy: (Legacy) Oregon State University Tanguay Lab 120 Hour Post-fertilization zebrafish Assay for Pigmentation Malformation (AID 2283650). The essentials: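 Brightfield scoring of pigmentation malformation at 120 hpf, recorded as binary present/absent per larva. Exposure: dechorionated 5D wild-type embryos, one per well, static from 6 hpf at 28C, final DMSO 0.64% (vol/vol). Dead embryos not scored.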

Assay [6] in a line: Tanguay_ZF_120hpf_CIRC_legacy: (Legacy) Oregon State University Tanguay Lab 120 Hour Post-fertilization zebrafish Assay for Circulatory Malformation (AID 2283651). The essentials: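 Binary circulatory malformation call at 120 hpf by brightfield imaging of zebrafish larvae; chorion removed at 4 hpf, static exposure from 6 hpf in sealed dark plates at 28C, final DMSO 0.64%; non-mortality endpoints skipped if embryo died.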

Assay [7] in a line: Tanguay_ZF_120hpf_SWIM_legacy: (Legacy) Oregon State University Tanguay Lab 120 Hour Post-fertilization zebrafish Assay for Swim Bladder Malformation (AID 2283654).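 Note: swim bladder malformation in each larva scored yes or no under brightfield.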 Put shortly:
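Tropical 5D embryos dechorionated at 4 hpf; 1 embryo/well from 6 hpf; static, sealed, dark exposure at 28C until 120 hpf; final DMSO 0.64%; 5uM trimethyltin chloride positive control; swim bladder defect recorded yes/no; dead embryos not scored.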

The nature of assay [8]: Tanguay_ZF_120hpf_TRUN_legacy: (Legacy) Oregon State University Tanguay Lab 120 Hour Post-fertilization zebrafish Assay for Truncated Body (AID 2283655). The essentials:
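Binary presence/absence of truncated body is recorded at 120 hpf by brightfield, with non-mortality endpoints skipped after death. Exposure is static from 6 hpf in sealed dark plates at 28C, using dechorionated wild-type zebrafish, 0.64% DMSO.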

Assay [9] in a line: Tanguay_ZF_120hpf_NC_legacy: (Legacy) Oregon State University Tanguay Lab 120 Hour Post-fertilization zebrafish Assay for Notochord and Tail Malformation (AID 2283656). The essentials: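 Binary scoring of notochord distortion by brightfield microscopy; embryos dying were not scored. Wild-type Tropical 5D embryos, chorion removed, exposed singly and statically from 6 to 120 hpf, 28C, sealed, 0.64% DMSO.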

Read-out in assay [10]: Broad substrate specificity ATP-binding cassette transporter ABCG2 (Homo sapiens) (UniProt Q9UNQ0)
As to the kind of experiment: CLD_ABCG2_6hr: CellzDirect (CLD) Gene Expression Assay for ABC Transporter (ABCG2) at 6 hours (AID 2283660). The essentials:
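ABCG2 mRNA induction measured by qNPA chemiluminescence in human primary hepatocyte cultures, 6 h post-dose. Chemicals tested at several concentrations against a 0.2% DMSO vehicle; positive-direction fit relative to DMSO.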

Assay [11] can be described thus: Tanguay_ZF_120hpf_BRAI_legacy: (Legacy) Oregon State University Tanguay Lab 120 Hour Post-fertilization zebrafish Assay for Brain Malformation (AID 2283641). The essentials:
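Binary brightfield scoring of brain malformation at 120 hpf in Tropical 5D larvae held under static exposure at 28C (0.64% v/v DMSO), non-mortality endpoints skipped if dead. Positive control: 5uM trimethyltin chloride; fit versus DMSO.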

Assay [12] in a line: Tanguay_ZF_120hpf_CFIN_legacy: (Legacy) Oregon State University Tanguay Lab 120 Hour Post-fertilization zebrafish Assay for Caudal Fin Malformation (AID 2283649). The essentials:
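Binary brightfield scoring of caudal fin defects at 120 hpf after static, light-shielded exposure at 28C from 6 hpf. Tropical 5D embryos, chorion removed with pronase at 4 hpf, final DMSO 0.64%.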

Read-out in assay [13]: kallikrein-3 (KLK3), KLK3 (gene 354)
Put plainly: LTEA_HepaRG_KLK3: Life Technologies and Expression Analysis (LTEA) Assay for kallikrein-3 (KLK3) using HepaRG (AID 2283652; active = hit-call score of the fitted dose curve at least 0.9, where 1 is the maximum; inactive = score below 0.9). As to conditions: mRNA level, 48 h; actives raise or lower the signal. Put shortly:
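KLK3 transcript levels were measured by TaqMan qRT-PCR with normalisation to three housekeeping genes. HepaRG cultures received chemicals for 48 h at up to 100 uM (half-log, 8 points, 0.5% DMSO vehicle), fitted in both directions against DMSO.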

Read-out in assay [14]: solute carrier (SLC22A6), SLC22A6 (gene 9356)
Put plainly: LTEA_HepaRG_SLC22A6: Life Technologies and Expression Analysis (LTEA) Assay for solute carrier (SLC22A6) using HepaRG (AID 2283653; active = hit-call score of the fitted dose curve at least 0.9, where 1 is the maximum; inactive = score below 0.9). As to conditions: mRNA level, 48 h; actives raise or lower the signal. The essentials: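 SLC22A6 transcript was measured by TaqMan qRT-PCR, normalized to three housekeeping genes, after 48 h duplicate exposure of HepaRG cells (100 uM top, half-log steps, 0.5% DMSO); bidirectional fit against vehicle.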

Read-out in assay [15]: matrix metalloproteinase-1 (MMP1), MMP1 (gene 4312)
As to the kind of experiment: LTEA_HepaRG_MMP1: Life Technologies and Expression Analysis (LTEA) Assay for matrix metalloproteinase-1 (MMP1) using HepaRG (AID 2283658; active = hit-call score of the fitted dose curve at least 0.9, where 1 is the maximum; inactive = score below 0.9). The settings on record: mRNA level, 48 h; actives raise or lower the signal. Put shortly:
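qRT-PCR (TaqMan, Fluidigm arrays) of MMP1 transcript, normalized against three housekeeping genes and fitted in both directions relative to 0.5% DMSO vehicle. Human HepaRG cultures received duplicate 48 h exposures across 8 points, highest 100 uM with half-log steps.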

The test system of assay [16] is Thyroperoxidase (TPO), gene 54314. Put plainly: CCTE_Simmons_AUR_rTPO: CCTE's Amplex UltraRed Assay for Thyroperoxidase (TPO) Inhibition, Simmons Lab (AID 2283662).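 Note: potency for loss of signal meaning inhibition of peroxidase activity.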 Put shortly: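 Rat thyroid microsomes (5 ug protein) with 25 uM Amplex UltraRed and 300 uM H2O2 in 200 mM phosphate buffer, 30 min at 37C in dark; fluorescence 544/590 nm. Eight concentrations, 5 nM–87.5 uM final, 0.5% DMSO, triplicate biological replicates.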

Read-out in assay [17]: ABC Transporter (ABCB1), ABCB1 (gene 5243)
As to the kind of experiment: CLD_ABCB1_6hr: CellzDirect (CLD) Gene Expression Assay for ABC Transporter (ABCB1) at 6 hours (AID 2283659).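 Note: hits raise ABCB1 transcript above the DMSO vehicle baseline.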 Put shortly: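 ABCB1 transcript measured by quantitative nuclease protection assay, chemiluminescent read-out, 6 h after dosing human hepatocyte cultures (0.2% DMSO vehicle, daily redosing). Activity fitted as increase over DMSO baseline; cytotoxicity flagged by phase-contrast morphology.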

Read-out in assay [18]: xenobiotic metabolism (CYP1A2), CYP1A2 (gene 1544)
Put plainly: CLD_CYP1A2_6hr: CellzDirect (CLD) Gene Expression Assay for xenobiotic metabolism (CYP1A2) at 6 hours (AID 2283663).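 For AC50: potency is for induction meaning a rise in mRNA above DMSO.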 The essentials:
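mRNA levels quantified by quantitative nuclease protection assay with chemiluminescence, 6 h after dosing human primary hepatocyte cultures (two donors) across several concentrations, vehicle 0.2% DMSO. Induction fitted upward versus DMSO; phase-contrast cytotoxicity annotated.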

Read-out in assay [19]: xenobiotic metabolism (CYP1A1), CYP1A1 (gene 1543)
Put plainly: CLD_CYP1A1_6hr: CellzDirect (CLD) Gene Expression Assay for xenobiotic metabolism (CYP1A1) at 6 hours (AID 2283661). Put shortly: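 Read-out 6 h post-dose: qNPA chemiluminescent quantitation of transcript induction against 0.2% DMSO. Cells were cultured primary human hepatocytes from two separate donor preparations; phase-contrast morphology annotated apparent cytotoxicity.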

Assay [20] can be described thus: Tanguay_ZF_120hpf_SOMI_legacy: (Legacy) Oregon State University Tanguay Lab 120 Hour Post-fertilization zebrafish Assay for Somite Malformation (AID 2283647). The essentials: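 Binary somite-defect scoring at 120 hpf, omitted for embryos that died, in wild-type (Tropical 5D) zebrafish with chorion removed by pronase at 4 hpf; static exposure began 6 hpf, single embryos per well, 28C, 0.64% DMSO; fitted positive versus DMSO.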

The term AC50 denotes the concentration giving half of the maximal activity seen.

Each structure is given as a SMILES string. Results filed as inconclusive are left out. The source made the active and inactive calls. Rule for the calls, unless noted: active = hit-call score of the fitted dose curve at least 0.9, where 1 is the maximum; inconclusive = response in the unintended direction; inactive = score below 0.9.

Broad substrate specificity ATP-binding cassette transporter ABCG2 (Homo sapiens), sequence (Q9UNQ0 whole entry, looked up): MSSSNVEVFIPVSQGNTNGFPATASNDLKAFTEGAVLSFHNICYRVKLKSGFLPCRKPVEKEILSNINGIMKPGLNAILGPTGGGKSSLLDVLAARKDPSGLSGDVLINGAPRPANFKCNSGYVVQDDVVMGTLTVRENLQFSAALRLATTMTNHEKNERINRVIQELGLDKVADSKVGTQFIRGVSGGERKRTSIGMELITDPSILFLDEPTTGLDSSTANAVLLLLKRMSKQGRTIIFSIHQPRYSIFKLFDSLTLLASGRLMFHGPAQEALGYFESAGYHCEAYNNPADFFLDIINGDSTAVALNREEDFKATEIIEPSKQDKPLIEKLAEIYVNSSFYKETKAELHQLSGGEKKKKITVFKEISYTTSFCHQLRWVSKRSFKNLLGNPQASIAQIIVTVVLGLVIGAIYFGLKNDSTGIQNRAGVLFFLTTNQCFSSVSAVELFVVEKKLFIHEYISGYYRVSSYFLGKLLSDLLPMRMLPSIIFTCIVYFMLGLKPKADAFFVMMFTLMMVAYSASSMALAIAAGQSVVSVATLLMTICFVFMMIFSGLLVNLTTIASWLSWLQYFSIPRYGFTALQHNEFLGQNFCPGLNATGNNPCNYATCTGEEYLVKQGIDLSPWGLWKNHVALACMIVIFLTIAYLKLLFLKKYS

Consider `CN1COCN(Cc2cnc(Cl)s2)C1=N[N+](=O)[O-]`, for which the compound was classed as inactive in assay [1], in [2], in assay [3], in [4], in assay [5] and in assay [6]. In addition, the call in [7], in [8], in [9] and in assay [10] was inactive.

Regarding `CCOP(=S)(OCC)Oc1ccc2c(C)c(Cl)c(=O)oc2c1`, the outcome in assay [1], in assay [3], in assay [11], in assay [4], in assay [12] and in [5] was inactive. Further, the outcome in [6], in assay [13], in [14], in assay [7], in assay [8] and in assay [9] was inactive. Further, the compound was classed as inactive in [15] and in assay [10]. The AC50 in [16] is 38.5 µM (active).

In the case of `CCOP(=S)(OCC)Oc1cc(C)nc(C(C)C)n1`, the outcome in assay [2], in assay [3], in assay [4], in assay [12], in assay [5] and in [6] was inactive. Besides, the compound was classed as inactive in [8], in assay [9] and in [10]. For the same compound, the AC50 in assay [16] is 14.4 µM (active).

As to `CCCCSP(=O)(SCCCC)SCCCC`, the outcome in assay [2], in assay [3], in [4], in assay [12], in [5] and in [6] was inactive. Further, the result in assay [7], in [17] and in [10] was inactive. Also, the AC50 in [18] is 2.96 µM (active).

For `Cc1nn(-c2cc(NS(C)(=O)=O)c(Cl)cc2Cl)c(=O)n1C(F)F`, the outcome in [1], in assay [2], in assay [3], in [4], in assay [5] and in assay [6] was inactive. Further, the compound was classed as inactive in assay [7], in [8], in [17], in assay [10], in [19] and in [18].

Take `CC(C)=CC1C(C(=O)OCN2C(=O)C3=C(CCCC3)C2=O)C1(C)C` (centres undefined): the result in assay [1], in assay [3], in assay [11], in [12], in assay [6] and in assay [7] was inactive. The compound was called inactive in [8], in assay [10] and in [19].

`CCOP(=S)(OCC)SCCSCC`: the outcome in [1], in [2], in assay [3], in assay [12], in [6] and in assay [7] was inactive. Further, the compound was called inactive in assay [8], in assay [9] and in assay [10]. Also, the AC50 in assay [18] was 3.97 µM (active).

`CCc1cccc(C)c1N(C(=O)CCl)C(C)COC` (centres undefined): the compound was called inactive in [2], in assay [3], in assay [12], in [5], in assay [6] and in assay [7]. The result in assay [9] and in assay [10] was inactive.

`N#CSCSC#N`: the call in [2], in [3], in assay [20], in [12], in assay [6] and in assay [7] was inactive. The call in [8], in [9] and in assay [10] was inactive. In assay [16], the AC50 is 2.75 µM (active).
